Nrf2 block = inhibitors of Nrf2 signaling; A549 ARE-Fluc reporter, luciferase luminescence, 18-24 h; Potency, µM (top dose mostly 46 µM), most hits filed as inhibitors; 360,000 tested, 2.1% active; AID 504444; also: nearly all actives have a fitted effect of over 60% in size
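In this cell-based qHTS, ARE-driven firefly luciferase in A549 cells reports Nrf2 activity; the luminescent signal after BugLite lysis is the measured value, with a prior CellTiter-Fluor read for cell health.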
Pin1 inh = blocks the human prolyl isomerase Pin1; Q13526; Pin1 FP peptide displacement, HiFluor488, 10 min; Potency, µM (top dose mostly 115 µM), most hits filed as inhibitors; 390,000 tested, 0.009% active; active = well fitted inhibition curve with a large enough effect in the polarisation, with a control signal flat, not every such curve was filed as active; inconclusive = small, poorly fitted or top-dose-only effect, or effect the other way, or a change in a side signal; inactive = no such curve, though single readings can be large or run the other way; the % refers to the polarisation
Target sequence (Q13526 whole entry, looked up): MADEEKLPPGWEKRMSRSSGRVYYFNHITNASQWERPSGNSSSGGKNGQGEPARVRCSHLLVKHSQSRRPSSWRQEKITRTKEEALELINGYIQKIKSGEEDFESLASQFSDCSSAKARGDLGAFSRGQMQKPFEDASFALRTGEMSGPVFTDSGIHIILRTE
A549 viability = kills or reduces viability of A549 cells in Nrf2 counter-screen | 390,000 tested, 0.16% active | A549 ARE-Fluc cells, CellTiter-Fluor viability, 18-24 h | Potency, µM (titrated, usually from 46 µM), hits mostly inhibitors
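A549 ARE-Fluc cells in 5% FBS OPTI-MEM, 5000 cells/well, rested 2 h then exposed to compounds in concentration-response for 18-24 h at 37 °C. Viability by CellTiter-Fluor fluorescence (Ex 405/Em 525) after 30 min; luciferase luminescence (BugLite, 15 min, RT) read afterwards.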
Nrf2 activator = activators of Nrf2 (ARE) signaling. AREc32 ARE-luciferase reporter (MCF7-derived line), luminescence, 24 h. Potency, µM (doses to about 46.1 µM), most hits filed as activators. 410,000 tested, 0.31% active; also: nearly all actives have a fitted effect of over 65% in size
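Quantitative high-throughput format: AREc32 reporter cells, 1000 per well, received compound by pin transfer and were incubated 24 hr at 37 deg C, 5% CO2, before Steady-Glo luminescence detection.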
Hits are given with their value; - = inactive; ? = inconclusive; . = not tested or not shown; ! = not confirmed by another sample; [ ] = remark or other dose. Compounds with a hit are over-represented: about 2.2% of the library has one in this group of screens. Unless noted, calls follow the shape of the dose curve; as a rule, active = well fitted curve in the direction sought with a large enough effect; inconclusive = small, poorly fitted or top-dose-only effect, or another doubt; inactive = no such curve, though single readings can be large; an effect the other way counts as inactive or inconclusive.

SMILES | Nrf2 block | Pin1 inh | A549 viability | Nrf2 activator
CCN(CC)CCN(C(=O)/C=C/c1cccs1)c1nc2ccc(OC)cc2s1 | ? | - | - | -
Cc1cccc2sc(N(CCN(C)C)C(=O)/C=C/c3cccs3)nc12 | - | - | ? | 11.2µM
Cc1ccc(C)c(N2CCN(C(=O)c3cc4sccc4n3C)CC2)c1 | . | - | - | -
COc1ccc(CCNc2ncnc3c2c(-c2ccccc2)cn3-c2ccc(Cl)cc2)cc1OC | . | - | - | -
CCC(=O)NC(c1ccc(C)s1)c1cc(Cl)c2cccnc2c1O (stereo not given) | - | - | - | .
CC(=O)Oc1cccc(/C=C2\Sc3ccccc3C2=O)c1 | - | - | - | 14.1µM
COc1ccc(CN(C)C(=O)CCC(=O)N2CCN(S(=O)(=O)c3ccc(Cl)cc3)CC2)c(OC)c1 | 12µM | - | - | -
O=C(COc1cccnc1[N+](=O)[O-])N1CCC(Cc2ccccc2)CC1 | 14.6µM | - | - | -
c1ccc(CN2CCC(Nc3ncnc4sccc34)CC2)cc1 | - | - | - | -
CCCCn1cnc2c(=O)[nH]c(N)nc21 | - | - | - | .
CCCN1CCc2nc(N3CCN(c4ncccn4)CC3)ncc2C1 | . | - | - | -
CC(=O)c1c(C)[nH]c(C(=O)CN2CCN(S(=O)(=O)c3ccccc3[N+](=O)[O-])CC2)c1C | 20.6µM | - | - | -
Cc1ccc(S(=O)(=O)CC(=O)N2CCN(c3cccc(C(F)(F)F)c3)CC2)cc1 | 23µM | - | - | -
CCc1nnc(NC(=O)c2nc(S(=O)(=O)Cc3ccc(C)cc3)ncc2Cl)s1 | 21µM! | - | ? | -
CCc1noc(-c2ccc(N3CCCCC3C)c([N+](=O)[O-])c2)n1 (stereo not given) | ? | - | - | -
CCCn1c(SCC(=O)Nc2nc3c(s2)CCCC3)nc2c1c(=O)n(C)c(=O)n2C | - | - | - | -
Cn1c(=O)n(C)c2cc(NS(=O)(=O)c3ccc(C(C)(C)C)cc3)c(NCc3ccccc3)cc21 | 10.3µM | - | ? | -
Cc1nnc2n(c1=O)C(CS(=O)(=O)c1ccccc1)CS2 (stereo not given) | - | - | - | -
COc1ccccc1-c1c(C)nn2c(N3CCCCCC3)cc(C)nc12 | 26µM | - | ? | -
COc1ccccc1C(=O)Nc1cccc(OCc2cc(=O)n3ccccc3n2)c1 | . | - | ? | -
O=[N+]([O-])c1cccc(-c2cc(C(F)(F)F)n3nc(-c4ccccc4)cc3n2)c1 | - | - | - | -
CSc1cccc(NS(=O)(=O)c2ccc3c(c2)CCN3C(C)=O)c1 | ? | - | - | -
COc1ccc(OC)c(NC(=O)CSc2nc3n[nH]c(C)c3c(=N)n2-c2cccc(Cl)c2C)c1 | 16µM | - | ? | -
O=C1NC(=O)/C(=C/c2ccco2)N1 | - | - | - | -
COc1ccc(C2=Nn3c(nnc3-c3ccccc3OC)SC2)cc1 | ? | - | - | .
SMILES | Nrf2 block | Pin1 inh | A549 viability | Nrf2 activator
Cc1ccccc1-c1nc(CNC(=O)NC2CCCCC2)c(C)o1 | . | - | - | -
Cc1csc2ncnc(N3CCN(C(=S)Nc4ccc(C(F)(F)F)cc4)CC3)c12 | 26µM | - | - | -
COc1ccc(OC)c(C2C(C(=O)c3cc4ccccc4o3)=C(O)C(=O)N2c2cc(C)on2)c1 (stereo not given) | ? | - | 12µM | -
O=C(/C=C/c1c(F)cccc1Cl)c1ccc(O)cc1 | - | - | - | 13µM
O=c1c2cc([N+](=O)[O-])cc([N+](=O)[O-])c2[nH]n1-c1ccccc1 | - | ? | 16.4µM | -
C=CCNc1ncnc2c1ncn2C1OC(CO)C(O)C1O (stereo not given) | ? | - | - | -
O=C1/C(=C\c2ccco2)NC(=S)N1c1ccccc1 | ? | - | - | 8.91µM
Cc1ccc(N2CCN(Cc3nnc(-c4ccccc4F)o3)CC2)c(C)c1 | ? | ? | - | -
O=C(/C=C/c1c(F)cccc1Cl)Nc1ncccn1 | ? | - | - | 7.9µM
CC(=O)Nc1nc(-c2ccccc2)nc(-c2ccccc2OC(C)=O)n1 | 13µM | - | - | -
Cc1ccc(-c2nn3c(C)nnc3s2)cc1NC(=O)c1ccc(-c2ccc(Cl)cc2Cl)o1 | ? | - | 20.6µM | -
CCN(CCO)c1ccc(N=Nc2cc(C)[nH]n2)cc1 | ? | ? | 9.2µM | -
O=C(Cc1ccc(-n2c(=O)[nH]c3ccsc3c2=O)cc1)N1CCN(c2ccc(Cl)cc2)CC1 | 23µM | - | - | -
COc1ccc(C2c3c(nc(C)[nH]c3=O)Oc3ccc4ccccc4c32)cc1OC (stereo not given) | - | - | - | .
COc1ccc2c(c1)sc1ncc(C(=O)NCc3cccc(Cl)c3)c(=O)n12 | - | - | - | -
O=C(CSc1nnc(-c2cccs2)o1)c1cccs1 | ? | - | - | -
CCCCN1C(=O)c2[nH]nc(-c3ccccc3O)c2C1c1ccc(OCc2ccccc2)cc1 (stereo not given) | 15µM | - | ? | -
CCOc1cc(/C=C/c2cc(C(F)(F)F)[nH]c(=O)n2)ccc1O | 21µM | - | ? | -[9.22 µM]
O=C(CN1CCOCC1)N1N=C(c2cccs2)CC1c1cccs1 (stereo not given) | - | - | - | -
Cc1ccc(S(=O)(=O)c2cnc(-c3ccccc3)[nH]c2=O)cc1 | - | - | - | .
Cc1cccc(C(=O)N(CCc2ccccc2)Cc2ccccc2)c1[N+](=O)[O-] | 21µM | - | ? | -
CC(=O)c1cccc(NC(=O)CSc2ccc(-c3ccccn3)nn2)c1 | 21µM | - | - | -
COc1cccc(NC(=O)CSc2nnc(NC(=O)NC3CCCCC3)s2)c1 | . | - | - | -
O=C(CCl)Nc1cccc(S(=O)(=O)NC2=NCCCCC2)c1 | 20.6µM | - | - | ?
O=C1NC(c2cccc(Br)c2)=N/C1=C\c1ccco1 | ? | - | - | 8.91µM
SMILES | Nrf2 block | Pin1 inh | A549 viability | Nrf2 activator
CCc1nnc(NC(=O)c2nc(S(=O)(=O)Cc3ccccc3)ncc2Cl)s1 | - | - | ? | 14µM
CCOc1ccc(-n2ccnc2SCC(=O)Nc2cccc3ccccc23)cc1 | . | - | - | -
COc1ccc(Nc2ccc(S(=O)(=O)N3CCCCC3)cc2[N+](=O)[O-])cc1 | 7.3µM | - | ? | -
Cc1oc(-c2ccc3c(c2)OCCO3)cc1C(=O)O | 9.2µM | - | - | -
Cc1ccc(CS(=O)(=O)c2ncc(Cl)c(C(=O)Nc3nnc(C(C)C)s3)n2)cc1 | 21µM! | - | ? | -
Cc1ccc(CC(=O)N2CCN(c3ccc([N+](=O)[O-])cc3)CC2)cc1 | 21µM | - | ? | -
CCCOc1ccc(C2C(C(=O)c3cc4ccccc4o3)=C(O)C(=O)N2c2cc(C)on2)cc1 (stereo not given) | ? | ? | 21µM | -
O=C(CSc1ncnc2ccccc12)c1ccco1 | - | - | - | 2.82µM
COc1cc(CNc2ccc(N3CCOCC3)cc2)ccc1OCC(=O)NC(C)(C)C | 16µM | - | - | -
CCCCNC(=O)CCCn1c(=O)c2ccccc2n(Cc2cccc(Cl)c2)c1=O | - | - | - | -
O=C(Cc1cccs1)N1CCN(c2nc(-c3ccc(Cl)cc3)cs2)CC1 | 18µM | - | - | -
